{"source": "paper PMC7819943", "about": "“Rice protein-binding microarrays: a tool to detect cis-acting elements near promoter regions in rice”", "note": "In all, about 39,000 sequences were measured (“fluorescence intensity (a.u.)”: median about 4,300, highest 2% from about 39,000 on). Shown is part of a subset that was picked to be rich in the highest values."}
{"target": "T1, OsSMF1 (Oryza sativa, UniProt Q6ZLB0 1-436)", "T1 sequence": "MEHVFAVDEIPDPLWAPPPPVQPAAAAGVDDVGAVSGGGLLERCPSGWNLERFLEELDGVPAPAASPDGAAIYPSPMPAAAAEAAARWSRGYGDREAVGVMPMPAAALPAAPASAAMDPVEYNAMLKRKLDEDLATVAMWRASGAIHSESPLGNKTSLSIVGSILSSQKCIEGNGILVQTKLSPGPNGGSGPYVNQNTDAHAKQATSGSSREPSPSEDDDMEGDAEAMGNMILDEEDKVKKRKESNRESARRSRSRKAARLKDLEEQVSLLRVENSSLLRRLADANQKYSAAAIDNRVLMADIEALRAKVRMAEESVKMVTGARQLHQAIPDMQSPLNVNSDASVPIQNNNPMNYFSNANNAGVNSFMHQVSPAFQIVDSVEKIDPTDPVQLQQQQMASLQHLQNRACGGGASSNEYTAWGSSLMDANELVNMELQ", "experiment": "protein-binding microarray (RPBM); PBS, 2% BSA, 51.3 ng/ul salmon testes DNA, 50 uM zinc acetate, 200 nM TF, 25 C, 1 h; high values mean tight binding", "details": "protein: recombinant; tags: N-terminal polyhistidine and DsRed monomer fusion (pET32a); chain copies: 2; label: CyDye5-dUTP incorporated in the synthesized complementary strand; 3' TTTTT single-stranded linker to array surface; dsDNA, one strand shown", "method_in_brief": "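The binding signal for each feature is its fluorescence intensity in arbitrary units. An Axon 4000B scanner was used to read a custom Agilent array that had been made double-stranded with Cy5-dUTP primer extension, blocked with 2% BSA, incubated at 25 °C for 1 h with 200 nM protein in PBS, 2% BSA, salmon testes DNA and 50 µM zinc acetate, and washed. The protein was an N-terminal polyhistidine–DsRed transcription factor fusion from E. coli BL21-CodonPlus, purified on Ni–NTA.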"}
{"sequence": "GTTTGCGAGGAATAGCGGGAACGATCCGCGCCACCACGAACGGAGTCACCTAGTGCAG", "binding signal": "18000 fluorescence intensity (a.u.)"}
{"sequence": "TGGTGTGTAATTTGTGCAAATTCTAAGCAAATGCAAATTGCGGAGTCACCTAGTGCAG", "binding signal": "17200 fluorescence intensity (a.u.)"}
{"sequence": "TCCGGAGAGTTGACGCAGCGTCAACCGGGTCCGTCGTTCTCGGAGTCACCTAGTGCAG", "binding signal": "3800 fluorescence intensity (a.u.)"}
{"sequence": "CAGTGCTAGGGAAGCGACCAATGATGGATAGTGGGAGGCACGGAGTCACCTAGTGCAG", "binding signal": "45600 fluorescence intensity (a.u.)"}
{"sequence": "AAGCTGTTTCACAAGGCAGTTTTGCATACGTGGCGGGCTGCGGAGTCACCTAGTGCAG", "binding signal": "21500 fluorescence intensity (a.u.)"}
{"sequence": "GGATCAAATTGCCACATATGCGCCACGTTAATGCCACATCCGGAGTCACCTAGTGCAG", "binding signal": "8660 fluorescence intensity (a.u.)"}
{"sequence": "CGACCGACATATCTTCATAATTACCAAGTCATCATGCGACCGGAGTCACCTAGTGCAG", "binding signal": "4520 fluorescence intensity (a.u.)"}
{"sequence": "TGTTAAATTCGTCTCGCAAAATAGCCTAAGGGTTATAGAACGGAGTCACCTAGTGCAG", "binding signal": "40500 fluorescence intensity (a.u.)"}
{"sequence": "CGGACGTCCCACACGCTTGGTGTCACGACGAGAGGAACCTCGGAGTCACCTAGTGCAG", "binding signal": "3450 fluorescence intensity (a.u.)"}
{"sequence": "ATTGACATGGAGTCATGGACACTCTCCCTGCCTCCTCCCTCGGAGTCACCTAGTGCAG", "binding signal": "3370 fluorescence intensity (a.u.)"}
{"sequence": "TGGTGATATCAATAGGATTGGAAGAGATTTGTCAGCCTATCGGAGTCACCTAGTGCAG", "binding signal": "3450 fluorescence intensity (a.u.)"}
{"sequence": "CTGGACACCTCACGAAGTCTCAAACTGCTGTTTGTTCTCACGGAGTCACCTAGTGCAG", "binding signal": "4230 fluorescence intensity (a.u.)"}
{"sequence": "TCCCACATTAAATTTACTCATTAGTTGTTAGGAATCGACACGGAGTCACCTAGTGCAG", "binding signal": "20600 fluorescence intensity (a.u.)"}
{"sequence": "CTCCTTCCATTTGTACCCACGTCTGCTGTCCATTGACCGGCGGAGTCACCTAGTGCAG", "binding signal": "6910 fluorescence intensity (a.u.)"}
{"sequence": "GAGAAAGGAACAACTACAAAAGACACACATATATACTATGCGGAGTCACCTAGTGCAG", "binding signal": "39400 fluorescence intensity (a.u.)"}
{"sequence": "GGAAATAGTAAATAGCTACTACCAAGCCATAAGCTTACTACGGAGTCACCTAGTGCAG", "binding signal": "17900 fluorescence intensity (a.u.)"}
{"sequence": "ACGAGCCCACGAGGTTGATGACGACGAAGCCGAAGAGTTGCGGAGTCACCTAGTGCAG", "binding signal": "4660 fluorescence intensity (a.u.)"}
{"sequence": "CAGCTACCTCAGCGCCAACCGGACTGGCGCTGAGGTGGGACGGAGTCACCTAGTGCAG", "binding signal": "39200 fluorescence intensity (a.u.)"}
{"sequence": "AAGATAAATGGTTAAACCTTATATGTGAAACCAGAGAAAACGGAGTCACCTAGTGCAG", "binding signal": "21100 fluorescence intensity (a.u.)"}
{"sequence": "CCCTACGTGCACACATCCAGCTCCATTATATAGCCATTTTCGGAGTCACCTAGTGCAG", "binding signal": "54800 fluorescence intensity (a.u.)"}
{"sequence": "GCACAACCGCACACGAGACGACGTCACCCACAACCGCACGCGGAGTCACCTAGTGCAG", "binding signal": "6040 fluorescence intensity (a.u.)"}
{"sequence": "CTCCAAATTAGTATCCAAACATCCGATGTGACATGGACTTCGGAGTCACCTAGTGCAG", "binding signal": "4370 fluorescence intensity (a.u.)"}
{"sequence": "GTATTGAGAATTGTATGACTAATCAATGTTGCCTTACTTACGGAGTCACCTAGTGCAG", "binding signal": "5200 fluorescence intensity (a.u.)"}
{"sequence": "GCTTCGTGGGCCTCTCACTTGAGTCACTGGCACTCCATTCCGGAGTCACCTAGTGCAG", "binding signal": "3570 fluorescence intensity (a.u.)"}
{"sequence": "TCTACTGTGTGTGTGTGTGTGTGTGTTCACTACTGGATAGCGGAGTCACCTAGTGCAG", "binding signal": "3160 fluorescence intensity (a.u.)"}
{"sequence": "GCGCCGCTCCGTGTCCCTCCCAATCCGAACCGTTTCGCGCCGGAGTCACCTAGTGCAG", "binding signal": "3500 fluorescence intensity (a.u.)"}
{"sequence": "GGCCTTGCCACGAGCCCACGAGAGGTTTGGTTGATGGGCCCGGAGTCACCTAGTGCAG", "binding signal": "46500 fluorescence intensity (a.u.)"}
{"sequence": "CTTCTCTTATTGTTTGTGTCATTTTCATTTATGTCCTTGTCGGAGTCACCTAGTGCAG", "binding signal": "3940 fluorescence intensity (a.u.)"}
{"sequence": "AATTATAAAATCCAGAAAATAAACTAAGAACTGAAAACTACGGAGTCACCTAGTGCAG", "binding signal": "5060 fluorescence intensity (a.u.)"}
{"sequence": "TTATATATCCCTGATAGCTGATTAGTTGGCACATCAGCATCGGAGTCACCTAGTGCAG", "binding signal": "3210 fluorescence intensity (a.u.)"}
{"sequence": "GTGTTCCGCAGCGGCCGGGAGACGCGCCGGCTTGTCCCCTCGGAGTCACCTAGTGCAG", "binding signal": "42300 fluorescence intensity (a.u.)"}
{"sequence": "AGGGTTATAATTAGATGGGTAGTGGAGGTAGGTAAGAAAACGGAGTCACCTAGTGCAG", "binding signal": "4130 fluorescence intensity (a.u.)"}
{"sequence": "GGAGAAACAATATTCGTCATACATTTTGAACCAGATCAAGCGGAGTCACCTAGTGCAG", "binding signal": "31700 fluorescence intensity (a.u.)"}
{"sequence": "GGGCAGCGTGTACAAGCCGGACAACGTGTCGCCGCCGGAGCGGAGTCACCTAGTGCAG", "binding signal": "3340 fluorescence intensity (a.u.)"}
{"sequence": "AACTCCTCGCCACCACGCCGCTTTATTCTCTAAGAACCCCCGGAGTCACCTAGTGCAG", "binding signal": "40700 fluorescence intensity (a.u.)"}
{"sequence": "ATGTCGAAAGGCCTATATGGGCCAGATGATGTGTCCAGGGCGGAGTCACCTAGTGCAG", "binding signal": "34600 fluorescence intensity (a.u.)"}
{"sequence": "AATACTTTATGCAGGTGTTCAAATGTTCGATGTGACAGGGCGGAGTCACCTAGTGCAG", "binding signal": "3150 fluorescence intensity (a.u.)"}
{"sequence": "ACCACTCTACCACAACCATTACGCTATCCGCCACGAGCAACGGAGTCACCTAGTGCAG", "binding signal": "3270 fluorescence intensity (a.u.)"}
{"sequence": "TAGAGGCAAGCACGACCAATGAGGACATAGGGAATGGTTCCGGAGTCACCTAGTGCAG", "binding signal": "9700 fluorescence intensity (a.u.)"}
{"sequence": "ACTGGCCGTGACGCATTTCAACCTCTTGATCTGAACTGCCCGGAGTCACCTAGTGCAG", "binding signal": "3620 fluorescence intensity (a.u.)"}
{"sequence": "TTTTATCACATCGTTTTAATTTCAACCAAACTTTCAATTTCGGAGTCACCTAGTGCAG", "binding signal": "32600 fluorescence intensity (a.u.)"}
{"sequence": "AGTCGCACGCCAAGTGTTTGTTGTTTTGCCAAGCAAGATGCGGAGTCACCTAGTGCAG", "binding signal": "3520 fluorescence intensity (a.u.)"}
